According to PubChem BioAssay (NCI):
This is part of a sample that, as a whole, favours compounds with a hit. Of some 83,000 tested, about 20% had one in any assay.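 Compound tested at a single concentration for 48 hours in 96-well plates; a percent growth value below 10 was scored as active.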 Activity calls are given as the source filed them.

Columns and labels:
Assay in all cases: NCI-60 one-dose screen, 48 h (100 = growth as untreated, 0 = no growth, -100 = all killed)
Settings in all cases: 10 µM unless noted
T-47D breast = system: T-47D breast
BT-549 breast = system: BT-549 breast
MDA-MB-435 melanoma = system: MDA-MB-435 melanoma
SW-620 colon = system: SW-620 colon
MCF7 breast = system: MCF7 breast
HCT-116 colon = system: HCT-116 colon
HCC-2998 colon = system: HCC-2998 colon
KM12 colon = system: KM12 colon

Measured: growth

O=C(NCCN1CCCC1)n1cc(-c2ccncc2)c(-c2cc(O)cc(Cl)c2)n1
inactive: T-47D breast 98% | BT-549 breast 111% | MDA-MB-435 melanoma 57.3% | SW-620 colon 115% | MCF7 breast 96.2% | HCT-116 colon 75.3% | HCC-2998 colon 122% | KM12 colon 108%

c1ccc(CCn2cccc2)nc1
inactive: T-47D breast 94.7% | BT-549 breast 106% | MDA-MB-435 melanoma 114% | SW-620 colon 117% | MCF7 breast 101% | HCT-116 colon 101% | HCC-2998 colon 96.7% | KM12 colon 103%

COc1cc(C)c(Cl)cc1C1=NN(c2ccc(S(N)(=O)=O)cc2)C(/C=C/c2ccccc2)C1 (stereo unspecified)
inactive: T-47D breast 17.5% | BT-549 breast 107% | MDA-MB-435 melanoma 62.5% | SW-620 colon 43.9% | MCF7 breast 23.3% | HCT-116 colon 11.5% | HCC-2998 colon 74.9% | KM12 colon 34.8%

COc1cc(C2CC(c3ccc(C)cc3)=NN2C=O)ccc1Oc1nc2c(c(=O)n(C)c(=O)n2C)n1C (stereo unspecified)
inactive: T-47D breast 80% | BT-549 breast 97.9% | MDA-MB-435 melanoma 62.7% | SW-620 colon 102% | MCF7 breast 77.1% | HCT-116 colon 81.8% | HCC-2998 colon 86.6% | KM12 colon 77.9%

N=c1nc(N2CCCCC2)cc(N)n1O
inactive: T-47D breast 100% | BT-549 breast 106% | MDA-MB-435 melanoma 107% | SW-620 colon 109% | MCF7 breast 84.2% | HCT-116 colon 106% | HCC-2998 colon 105% | KM12 colon 107%

O=C(O)C(CCc1ccccc1)NCc1ccccc1 (stereo unspecified)
inactive: T-47D breast 96.3% | BT-549 breast 47.4% | MDA-MB-435 melanoma 104% | SW-620 colon 102% | MCF7 breast 95.3% | HCT-116 colon 90.7% | HCC-2998 colon 97.2% | KM12 colon 100%

CCN1C(=O)N(CC)C2C1NN=c1s/c(=C\c3ccc(Br)cc3)c(=O)n12 (stereo unspecified)
active: MDA-MB-435 melanoma -13.6% | MCF7 breast 1.61% | HCT-116 colon 5.14% | KM12 colon 6.77%
inactive: T-47D breast 54.3% | BT-549 breast 18.2% | SW-620 colon 23.1% | HCC-2998 colon 10.2%

COc1ccc(C(=O)OC2C(OC3C(O)COC(O[C@H]4C[C@H]5[C@@H]6CC=C7C[C@@H](O)CC[C@]7(C)[C@H]6CC[C@]5(C)[C@H]4[C@H](C)C(=O)CCC(C)C)C3OC(C)=O)OCC(O)C2O)cc1 (stereo partly specified)
inactive: HCC-2998 colon 52.9% | KM12 colon 24.1%
active: T-47D breast 2.99% | BT-549 breast -8.64% | MDA-MB-435 melanoma -47.4% | SW-620 colon -57.3% | MCF7 breast -30.8% | HCT-116 colon 1.33%

Cn1cnc([N+](=O)[O-])c1S(=O)(=O)Oc1cccc2ccccc12
active: T-47D breast -30.9% | SW-620 colon 7.26%
inactive: BT-549 breast 99.9% | MDA-MB-435 melanoma 67.9% | MCF7 breast 44.8% | HCT-116 colon 17.8% | HCC-2998 colon 88.7% | KM12 colon 88.9%

CNC1=C([N+](=O)[O-])C(c2ccccc2O)C(C#N)=C(c2cccs2)O1 (stereo unspecified)
inactive: T-47D breast 81.7% | BT-549 breast 100% | MDA-MB-435 melanoma 97.8% | SW-620 colon 99.9% | MCF7 breast 92.3% | HCT-116 colon 98.7% | HCC-2998 colon 114% | KM12 colon 99.8%

CC(C)(C)OC[C@@H]1N=C(c2ccc(Br)cc2)Nc2nc3ccccn3c2C1=O
active: MDA-MB-435 melanoma -13.8%
inactive: T-47D breast 61.9% | BT-549 breast 72.5% | SW-620 colon 40.3% | MCF7 breast 27.8% | HCT-116 colon 43.7% | HCC-2998 colon 90.9% | KM12 colon 49%

CN1C(=O)C(C2=NNC(c3ccccc3C(=O)O)C2)C(=O)N(C)C1=O (stereo unspecified)
inactive: T-47D breast 87.4% | BT-549 breast 104% | MDA-MB-435 melanoma 104% | SW-620 colon 99.7% | MCF7 breast 99.7% | HCT-116 colon 99.4% | HCC-2998 colon 117% | KM12 colon 104%

CCN(CC)CCNC(=O)n1cc(-c2ccncc2)c(-c2ccc(Cl)c(OC)c2)n1
inactive: T-47D breast 69.2% | BT-549 breast 96.3% | MDA-MB-435 melanoma 97.2% | SW-620 colon 113% | MCF7 breast 85.9% | HCT-116 colon 84% | HCC-2998 colon 99% | KM12 colon 103%

CCS(=O)(=O)Nc1cccc(Nc2c3cccc(C)c3nc3c(C)cccc23)c1OC
active: HCC-2998 colon 1.62%
inactive: T-47D breast 22.2% | BT-549 breast 15.8% | MDA-MB-435 melanoma 54.9% | SW-620 colon 33.2% | MCF7 breast 11.6% | HCT-116 colon 22.9% | KM12 colon 15.4%

CC(C)[C@@H]1C=C2CC[C@H]3[C@](C)(CN)CCC[C@]3(C)[C@H]2CC1
inactive: T-47D breast 53.8% | BT-549 breast 90.7% | HCT-116 colon 31.3% | KM12 colon 37.8%
active: MDA-MB-435 melanoma -23% | SW-620 colon -65.8% | MCF7 breast -44.3% | HCC-2998 colon -40.1%

CC(=O)c1ccc(N2C(=O)c3ccc(Oc4ccccc4)cc3C2=O)cc1
inactive: T-47D breast 106% | BT-549 breast 98.8% | MDA-MB-435 melanoma 96.3% | SW-620 colon 98.8% | MCF7 breast 101% | HCT-116 colon 104% | HCC-2998 colon 99.4% | KM12 colon 95.6%

O=C(N/N=C\c1cc(Br)ccc1O)c1ccncc1
active: T-47D breast -3.65% | MCF7 breast 2.38%
inactive: BT-549 breast 45.2% | MDA-MB-435 melanoma 64.1% | SW-620 colon 37.7% | HCT-116 colon 21% | HCC-2998 colon 42.7% | KM12 colon 25.8%

COc1ccccc1CNCCCN1C(=O)c2ccc3c4c(ccc(c24)C1=O)C(=O)N(CCCOCCCCOCCCN)C3=O
inactive: BT-549 breast 27.4%
active: T-47D breast -56.8% | MDA-MB-435 melanoma -84.6% | SW-620 colon -60.6% | MCF7 breast -69.6% | HCT-116 colon -68.7% | HCC-2998 colon -53.5% | KM12 colon -59%

C=C1C(=O)O[C@H]2[C@H]1CC/C(COC(=O)NCc1ccc(Cn3c(=O)sn(CCCl)c3=O)cc1)=C\CC[C@@]1(C)O[C@@H]21
active: T-47D breast 3.07% | SW-620 colon -20.3% | HCT-116 colon -61.7%
inactive: BT-549 breast 59.4% | MDA-MB-435 melanoma 79.4% | MCF7 breast 31.7% | HCC-2998 colon 120% | KM12 colon 95.2%

CCCCCCCC/C=C/CCCCCCCC1=NC(C)(C)CN1c1ccccc1
inactive: T-47D breast 81.2% | BT-549 breast 105% | MDA-MB-435 melanoma 50.3% | SW-620 colon 82% | MCF7 breast 86.3% | HCT-116 colon 62.8% | HCC-2998 colon 103% | KM12 colon 105%

CC(C)OC1OC(OC(C)C)C(OC(C)C)OC1OC(C)C (stereo unspecified)
inactive: T-47D breast 115% | BT-549 breast 102% | MDA-MB-435 melanoma 110% | SW-620 colon 96.2% | MCF7 breast 103% | HCT-116 colon 88.5% | HCC-2998 colon 121% | KM12 colon 95.2%

O=c1nc(-c2ccccc2)c2cc(-c3ccc(N4CCOCC4)cc3)ccc2[nH]1
inactive: T-47D breast 52.4% | BT-549 breast 88% | MDA-MB-435 melanoma 76.6% | SW-620 colon 86.8% | MCF7 breast 71.2% | HCT-116 colon 74.3% | HCC-2998 colon 98% | KM12 colon 85.7%

COc1ccc(/C(C)=N/NC(=O)CSc2nc3ccccc3c(=O)n2CCc2ccc(S(N)(=O)=O)cc2)cc1
active: HCT-116 colon -47%
inactive: T-47D breast 22.3% | BT-549 breast 64.2% | MDA-MB-435 melanoma 16.7% | SW-620 colon 54.6% | MCF7 breast 59.1% | HCC-2998 colon 74.8% | KM12 colon 25.1%

CS(=O)(=O)c1ccc(C(=O)N/N=C/c2ccccc2Cl)cc1
inactive: T-47D breast 87.5% | BT-549 breast 92.7% | MDA-MB-435 melanoma 106% | SW-620 colon 97.3% | MCF7 breast 93.3% | HCT-116 colon 94.3% | HCC-2998 colon 95.8% | KM12 colon 100%

COC(=O)OC1C(O[C@H]2C[C@H]3[C@@H]4CC=C5C[C@@H](O)CC[C@]5(C)[C@H]4CC[C@]3(C)[C@H]2[C@H](C)C(=O)CCC(C)C)OCC(O)C1OC1OCC(O)C(O)C1OC(=O)c1ccc(OC)cc1 (stereo partly specified)
inactive: HCC-2998 colon 53.7% | KM12 colon 39.2%
active: T-47D breast -5.41% | BT-549 breast 6.19% | MDA-MB-435 melanoma -15.3% | SW-620 colon -55.9% | MCF7 breast -8.41% | HCT-116 colon 5.29%

CCSCC1CC(O)(c2ccccc2)C(c2ccccc2)C(c2ccc(F)cc2)O1 (stereo unspecified)
active: T-47D breast -17.5% | BT-549 breast -12.1% | MDA-MB-435 melanoma -18.8% | SW-620 colon -25.8% | MCF7 breast 1.86% | HCT-116 colon -31.2% | HCC-2998 colon 2.23% | KM12 colon -9.64%

COc1ccc(C2=NNC(c3ccc(Oc4nc5c(c(=O)n(C)c(=O)n5C)n4C)c(OC)c3)C2)cc1 (stereo unspecified)
inactive: T-47D breast 86.3% | BT-549 breast 88.6% | MDA-MB-435 melanoma 93% | SW-620 colon 109% | MCF7 breast 87.6% | HCT-116 colon 98.2% | HCC-2998 colon 102% | KM12 colon 97.6%
